{"source": "paper PMC5540273", "about": "(PLoS ONE, 2017);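 further: KINOMEscan kinase panel screen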", "data": [{"tested_on": "DAPK1", "details": "concentration: 1 μM, replicates: in singlicate; n = 1", "units": {"%Inh": "%"}, "values": [{"smiles": "CN(c1ccc(NC(=O)Nc2cc(C(F)(F)F)ccc2F)cc1)c1ccnc(Nc2ccc(S(N)(=O)=O)cc2)n1", "note": "[GW809893]", "%Inh": 0}, {"smiles": "Cc1cccc(NC(=O)Nc2ccc(Oc3ncnc4ccn(C)c34)cc2)c1", "%Inh": 0}, {"smiles": "Cl.c1ccc(-c2ccc3c(Nc4ccc5[nH]ccc5c4)ccnc3c2)nc1", "note": "[GW440138]", "%Inh": 5}, {"smiles": "CN1CCN(CCCNc2nccc(-c3c(-c4ccc(F)cc4)nn4cc(C(F)(F)F)ccc34)n2)CC1", "note": "[GW621581]", "%Inh": 0}, {"smiles": "C[C@@H](Oc1cc(-n2cnc3cc(-c4ccnc(NCCS(C)(=O)=O)c4)ccc32)sc1C(N)=O)c1ccccc1Cl", "note": "[GSK907232]", "%Inh": 64}, {"smiles": "Cc1cccc(Nc2nc(N[C@H]3CCNC3)ncc2C(N)=O)c1.Cl", "note": "[GSK2197149]", "%Inh": 69}, {"smiles": "CCc1ccc(-c2ccc3c(c2)-c2c(cnn2C)S(=O)(=O)N3C)cc1", "%Inh": 1}, {"smiles": "COc1cc(Nc2ncc3c(C)nc(-c4cc5ccccc5[nH]4)n3n2)cc(OC)c1OC", "note": "[GW869516]", "%Inh": 0}, {"smiles": "Cc1ccc(S(=O)(=O)Nc2ccc(Nc3nccc(Nc4cccc5[nH]ncc45)n3)cc2)cc1", "note": "[GSK581271]", "%Inh": 0}, {"smiles": "COc1ccc(Nc2nccc(NCCNC(=O)c3cc4ccccc4s3)n2)cc1", "note": "[GSK1379896]", "%Inh": 4}, {"smiles": "CN1CCN(Cc2cccc(-c3ccc4c(Nc5ccc(Oc6ccccc6)cc5)ccnc4c3)c2)CC1", "note": "[GW578342]", "%Inh": 100}, {"smiles": "COc1ccc(Nc2nccc(N3CCC(NC(=O)Nc4cccc(OC)c4)C3)n2)cc1", "note": "(centres unmarked) [GSK1379742]", "%Inh": 0}, {"smiles": "O=C(Nc1n[nH]c2cc(-c3ccoc3)ccc12)C1CC1", "note": "[SB-738481]", "%Inh": 6}, {"smiles": "Nc1ncnc2c1nc(-c1ccccc1)n2-c1ccccc1", "note": "[SKF-97293]", "%Inh": 0}, {"smiles": "COc1ccc(CNC(=O)NC2CCN(c3ccnc(Nc4ccc(F)cc4)n3)CC2)cc1", "note": "[GSK1379788]", "%Inh": 0}, {"smiles": "Cc1occc1-c1ncc(OC[C@@H](N)Cc2c[nH]c3ccccc23)cc1-c1ccc2[nH]nc(C)c2c1.O=C(O)C(F)(F)F", "note": "[GSK682037]", "%Inh": 0}, {"smiles": "c1ccc(-c2n[nH]cc2Nc2ccnc3ccccc23)nc1", "note": "[GW694077]", "%Inh": 23}, {"smiles": "O=C(Nc1cccc(-c2nn3ncccc3c2-c2ccnc(Nc3ccccc3)n2)c1)c1c(F)cccc1F", "note": "[GSK198271]", "%Inh": 11}, {"smiles": "Nc1n[nH]c2cnc(-c3ccccc3)cc12", "note": "[SB-642124]", "%Inh": 24}, {"smiles": "CC(=O)Nc1nc2cnc(Nc3cc(NC(=O)c4cccc(C5(C#N)CC5)c4Cl)ccc3C)nc2s1", "%Inh": 0}, {"smiles": "O=C(Nc1n[nH]c2nc(-c3ccc(O)cc3)ccc12)C1CC1", "note": "[SB-710363]", "%Inh": 76}, {"smiles": "Cn1cc(-c2[nH]c3cc(NC(=O)[C@H](N)C4CCCCC4)cc4c3c2C=NNC4=O)cn1", "%Inh": 99.8}, {"smiles": "O=C(Nc1cccc(-c2nn3ccccc3c2-c2ccnc(Nc3cccc(F)c3)n2)c1)c1c(F)ccc(F)c1Cl", "note": "[GSK357952]", "%Inh": 0}, {"smiles": "O=C(Nc1ccccc1F)NC1CCN(c2ccnc(Nc3ccc(F)cc3)n2)CC1", "note": "[GSK1379800]", "%Inh": 0}, {"smiles": "CSc1cccc2c(-c3ccncn3)c(-c3ccc(F)cc3)nn12", "note": "[GW514786]", "%Inh": 0}, {"smiles": "COc1ccc(-c2coc3ccc(-c4nnc(SCc5ccc(OC)c(C(F)(F)F)c5)o4)cc23)cc1", "%Inh": 15}]}]}
